For three compounds, inhibition results are on record in ChEMBL document CHEMBL1961873, “Compounds: GSK PKIS; Assays: Nanosyn kinase panel” (2012).

Assay [1] concerns the target Ribosomal protein S6 kinase alpha-6 (Homo sapiens) (UniProt Q9UK32). Conditions: at 1 µM.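 Also: each value is a mean inhibition of RSK4 from a GSK PKIS panel screen.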
Assay [2] has as its target T1, Serine/threonine-protein kinase Sgk1 (Homo sapiens) (UniProt O00141).
T1 sequence (whole entry): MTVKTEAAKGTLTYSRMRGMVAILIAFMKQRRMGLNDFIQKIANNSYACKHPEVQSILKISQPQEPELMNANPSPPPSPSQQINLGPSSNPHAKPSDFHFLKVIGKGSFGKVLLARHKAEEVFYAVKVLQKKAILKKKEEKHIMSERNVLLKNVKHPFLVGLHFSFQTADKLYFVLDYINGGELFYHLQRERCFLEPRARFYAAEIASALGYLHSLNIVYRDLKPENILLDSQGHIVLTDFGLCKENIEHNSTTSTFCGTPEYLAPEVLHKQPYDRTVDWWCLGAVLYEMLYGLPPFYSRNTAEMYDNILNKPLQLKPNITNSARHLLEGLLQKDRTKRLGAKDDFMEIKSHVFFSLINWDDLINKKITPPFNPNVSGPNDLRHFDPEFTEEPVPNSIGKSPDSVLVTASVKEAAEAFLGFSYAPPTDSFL
Conditions: at 0.1 µM.

Assay [3] addresses T1, Serine/threonine-protein kinase Sgk1 (Homo sapiens). Conditions: at 1 µM.
In assay [4] the target is T2, Serine/threonine-protein kinase Sgk2 (Homo sapiens) (UniProt Q9HBY8).
T2 sequence (whole entry): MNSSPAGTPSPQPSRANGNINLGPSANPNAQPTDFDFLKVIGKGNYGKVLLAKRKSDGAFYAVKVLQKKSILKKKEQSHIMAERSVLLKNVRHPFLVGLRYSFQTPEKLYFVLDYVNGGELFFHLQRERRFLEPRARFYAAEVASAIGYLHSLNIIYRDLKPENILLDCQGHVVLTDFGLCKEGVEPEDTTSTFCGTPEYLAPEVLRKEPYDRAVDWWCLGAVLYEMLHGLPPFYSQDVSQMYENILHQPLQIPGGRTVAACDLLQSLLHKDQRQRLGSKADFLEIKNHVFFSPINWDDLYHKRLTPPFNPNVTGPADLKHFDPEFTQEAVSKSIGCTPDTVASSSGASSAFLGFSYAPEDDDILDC
Conditions: at 0.1 µM.

In assay [5] the target is T2, Serine/threonine-protein kinase Sgk2 (Homo sapiens). Conditions: at 1 µM.
Assay [6] deals with T3, Serine/threonine-protein kinase Sgk3 (Homo sapiens) (UniProt Q96BR1).
T3 sequence (whole entry): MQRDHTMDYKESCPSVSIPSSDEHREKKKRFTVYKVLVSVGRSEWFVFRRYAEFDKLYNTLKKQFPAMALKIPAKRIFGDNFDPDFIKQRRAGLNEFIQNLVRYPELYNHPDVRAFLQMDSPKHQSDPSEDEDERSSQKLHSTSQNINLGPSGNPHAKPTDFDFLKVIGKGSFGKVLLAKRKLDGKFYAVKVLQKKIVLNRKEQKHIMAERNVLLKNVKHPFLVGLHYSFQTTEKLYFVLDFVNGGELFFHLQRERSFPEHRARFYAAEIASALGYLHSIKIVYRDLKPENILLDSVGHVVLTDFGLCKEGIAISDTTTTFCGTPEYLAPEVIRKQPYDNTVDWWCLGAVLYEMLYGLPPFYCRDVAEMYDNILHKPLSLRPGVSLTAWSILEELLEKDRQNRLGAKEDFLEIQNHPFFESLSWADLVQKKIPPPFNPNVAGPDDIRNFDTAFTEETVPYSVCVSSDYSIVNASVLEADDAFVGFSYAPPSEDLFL
Conditions: at 0.1 µM.

Assay [7] concerns the target T3, Serine/threonine-protein kinase Sgk3 (Homo sapiens). Conditions: at 1 µM.
Assay [8] concerns the target 5'-AMP-activated protein kinase catalytic subunit alpha-1 (Homo sapiens) (UniProt Q13131). Conditions: at 0.1 µM.
The target is the same in assay [9]. Conditions: at 1 µM.
In assay [10] the target is 5'-AMP-activated protein kinase catalytic subunit alpha-2 (Homo sapiens) (UniProt P54646). Conditions: at 0.1 µM.
The target is the same in assay [11]. Conditions: at 1 µM.
The target in assay [12] is T4, NUAK family SNF1-like kinase 1 (Homo sapiens) (UniProt O60285).
T4 sequence (whole entry): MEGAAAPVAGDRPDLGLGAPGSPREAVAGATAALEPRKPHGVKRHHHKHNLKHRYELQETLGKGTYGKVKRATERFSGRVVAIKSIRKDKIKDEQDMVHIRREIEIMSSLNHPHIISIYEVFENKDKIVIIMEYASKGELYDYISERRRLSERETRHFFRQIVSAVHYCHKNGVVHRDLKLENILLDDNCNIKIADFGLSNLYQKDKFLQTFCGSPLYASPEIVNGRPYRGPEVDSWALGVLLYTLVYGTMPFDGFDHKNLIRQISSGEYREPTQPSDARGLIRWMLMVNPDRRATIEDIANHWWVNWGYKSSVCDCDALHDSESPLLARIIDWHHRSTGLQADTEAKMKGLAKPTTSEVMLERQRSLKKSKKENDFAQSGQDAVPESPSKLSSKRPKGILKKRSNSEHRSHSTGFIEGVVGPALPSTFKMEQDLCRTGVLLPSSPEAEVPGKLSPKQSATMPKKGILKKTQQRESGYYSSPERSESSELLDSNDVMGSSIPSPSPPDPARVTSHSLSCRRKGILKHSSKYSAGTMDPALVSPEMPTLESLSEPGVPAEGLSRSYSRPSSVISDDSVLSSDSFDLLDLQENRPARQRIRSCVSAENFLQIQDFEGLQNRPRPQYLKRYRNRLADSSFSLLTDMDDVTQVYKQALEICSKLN
Conditions: at 0.1 µM.

The target in assay [13] is T4, NUAK family SNF1-like kinase 1 (Homo sapiens). Conditions: at 1 µM.
Assay [14] concerns the target T5, Serine/threonine-protein kinase BRSK1 (Homo sapiens) (UniProt Q8TDC3).
T5 sequence (whole entry): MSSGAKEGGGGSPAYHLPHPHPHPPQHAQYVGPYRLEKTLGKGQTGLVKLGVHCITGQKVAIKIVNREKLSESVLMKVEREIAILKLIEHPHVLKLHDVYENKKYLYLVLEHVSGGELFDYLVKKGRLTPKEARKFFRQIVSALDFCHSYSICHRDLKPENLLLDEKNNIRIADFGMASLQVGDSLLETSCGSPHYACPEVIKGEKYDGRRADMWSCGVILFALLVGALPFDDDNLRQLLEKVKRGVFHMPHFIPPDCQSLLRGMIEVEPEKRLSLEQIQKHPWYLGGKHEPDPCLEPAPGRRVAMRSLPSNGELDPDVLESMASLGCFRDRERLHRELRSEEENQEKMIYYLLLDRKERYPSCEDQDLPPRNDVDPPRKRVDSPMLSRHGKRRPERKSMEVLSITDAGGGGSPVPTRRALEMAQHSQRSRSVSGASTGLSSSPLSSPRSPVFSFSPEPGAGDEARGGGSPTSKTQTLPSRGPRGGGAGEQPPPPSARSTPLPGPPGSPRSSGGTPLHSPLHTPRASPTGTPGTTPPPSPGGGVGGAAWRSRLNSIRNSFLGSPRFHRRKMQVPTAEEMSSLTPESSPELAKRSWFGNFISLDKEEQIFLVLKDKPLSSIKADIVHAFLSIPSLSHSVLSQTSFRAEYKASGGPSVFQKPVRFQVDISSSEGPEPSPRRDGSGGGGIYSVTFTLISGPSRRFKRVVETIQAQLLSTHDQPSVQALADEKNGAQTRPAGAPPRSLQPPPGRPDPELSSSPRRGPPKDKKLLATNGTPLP
Conditions: at 0.1 µM.

Assay [15] has as its target T5, Serine/threonine-protein kinase BRSK1 (Homo sapiens). Conditions: at 1 µM.
Assay [16] deals with T6, Serine/threonine-protein kinase BRSK2 (Homo sapiens) (UniProt Q8IWQ3).
T6 sequence (whole entry): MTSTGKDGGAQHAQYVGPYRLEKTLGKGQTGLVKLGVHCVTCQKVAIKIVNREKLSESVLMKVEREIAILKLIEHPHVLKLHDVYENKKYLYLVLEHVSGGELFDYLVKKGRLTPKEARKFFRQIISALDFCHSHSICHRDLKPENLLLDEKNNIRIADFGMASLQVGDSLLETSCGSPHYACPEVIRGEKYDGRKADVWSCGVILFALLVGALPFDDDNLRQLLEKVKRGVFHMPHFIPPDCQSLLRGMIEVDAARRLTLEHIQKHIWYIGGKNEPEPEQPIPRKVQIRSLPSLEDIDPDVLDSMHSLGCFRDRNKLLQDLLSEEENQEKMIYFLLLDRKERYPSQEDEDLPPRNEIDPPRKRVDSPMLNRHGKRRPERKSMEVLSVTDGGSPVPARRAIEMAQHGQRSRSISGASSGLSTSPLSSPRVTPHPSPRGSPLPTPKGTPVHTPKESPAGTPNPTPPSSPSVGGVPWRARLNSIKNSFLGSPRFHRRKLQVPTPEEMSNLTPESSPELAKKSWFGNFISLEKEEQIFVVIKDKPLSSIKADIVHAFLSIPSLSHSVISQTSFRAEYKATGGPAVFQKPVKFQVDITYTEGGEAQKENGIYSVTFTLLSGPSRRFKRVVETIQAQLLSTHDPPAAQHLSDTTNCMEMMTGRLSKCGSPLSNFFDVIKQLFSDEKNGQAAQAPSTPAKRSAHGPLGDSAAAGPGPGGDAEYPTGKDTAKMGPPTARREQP
Conditions: at 0.1 µM.

In assay [17] the target is T6, Serine/threonine-protein kinase BRSK2 (Homo sapiens). Conditions: at 1 µM.
For assay [18], the target named is Calcium/calmodulin-dependent protein kinase type 1D (Homo sapiens) (UniProt Q8IU85). Conditions: at 0.1 µM.
The target is the same in assay [19]. Conditions: at 1 µM.
Assay [20] concerns the target Calcium/calmodulin-dependent protein kinase type II subunit alpha (Homo sapiens) (UniProt Q9UQM7). Conditions: at 0.1 µM.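 Also: reported values are averages (mean inhibition of CAMK2A).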

The structures appear in SMILES notation.

Sequence of Calcium/calmodulin-dependent protein kinase type 1D (Homo sapiens) (Q8IU85 whole entry, looked up): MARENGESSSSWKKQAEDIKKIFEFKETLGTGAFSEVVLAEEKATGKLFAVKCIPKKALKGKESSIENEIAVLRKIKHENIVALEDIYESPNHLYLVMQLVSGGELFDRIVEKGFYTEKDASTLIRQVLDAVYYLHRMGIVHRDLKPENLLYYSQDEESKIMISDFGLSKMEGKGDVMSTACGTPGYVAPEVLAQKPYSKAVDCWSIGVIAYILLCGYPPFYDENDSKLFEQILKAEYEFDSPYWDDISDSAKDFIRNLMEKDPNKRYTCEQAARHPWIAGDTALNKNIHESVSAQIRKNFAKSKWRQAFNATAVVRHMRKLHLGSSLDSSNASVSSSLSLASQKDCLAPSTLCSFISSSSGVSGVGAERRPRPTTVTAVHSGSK
Sequence of Calcium/calmodulin-dependent protein kinase type II subunit alpha (Homo sapiens) (Q9UQM7 whole entry): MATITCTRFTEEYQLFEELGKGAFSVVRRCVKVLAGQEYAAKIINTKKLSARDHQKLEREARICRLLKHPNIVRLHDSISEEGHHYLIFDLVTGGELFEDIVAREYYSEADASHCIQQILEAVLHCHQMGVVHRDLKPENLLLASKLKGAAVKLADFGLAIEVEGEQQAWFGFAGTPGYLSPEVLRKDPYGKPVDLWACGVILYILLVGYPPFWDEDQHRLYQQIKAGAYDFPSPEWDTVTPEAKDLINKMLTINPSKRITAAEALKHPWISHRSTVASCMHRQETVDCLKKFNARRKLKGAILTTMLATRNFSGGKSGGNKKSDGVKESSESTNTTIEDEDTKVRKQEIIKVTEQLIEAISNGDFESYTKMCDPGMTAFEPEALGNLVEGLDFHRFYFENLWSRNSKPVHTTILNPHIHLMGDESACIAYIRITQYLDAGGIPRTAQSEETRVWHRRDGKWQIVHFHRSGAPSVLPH
Sequence of 5'-AMP-activated protein kinase catalytic subunit alpha-1 (Homo sapiens) (Q13131 whole entry, looked up): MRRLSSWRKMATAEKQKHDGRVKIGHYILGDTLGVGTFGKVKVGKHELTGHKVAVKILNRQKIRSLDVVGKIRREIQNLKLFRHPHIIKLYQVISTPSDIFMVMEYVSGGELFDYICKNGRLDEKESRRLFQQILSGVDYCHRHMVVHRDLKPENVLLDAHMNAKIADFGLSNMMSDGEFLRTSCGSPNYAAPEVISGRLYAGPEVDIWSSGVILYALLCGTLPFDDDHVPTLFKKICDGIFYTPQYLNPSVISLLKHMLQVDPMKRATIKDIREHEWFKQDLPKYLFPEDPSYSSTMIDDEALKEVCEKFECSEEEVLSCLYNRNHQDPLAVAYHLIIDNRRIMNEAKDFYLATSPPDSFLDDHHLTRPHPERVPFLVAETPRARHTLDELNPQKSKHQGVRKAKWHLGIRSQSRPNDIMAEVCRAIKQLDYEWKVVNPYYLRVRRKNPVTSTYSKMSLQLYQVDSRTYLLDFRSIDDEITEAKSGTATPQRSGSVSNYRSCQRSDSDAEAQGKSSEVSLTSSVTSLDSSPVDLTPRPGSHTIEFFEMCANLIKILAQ
Sequence of 5'-AMP-activated protein kinase catalytic subunit alpha-2 (Homo sapiens) (P54646 whole entry, looked up): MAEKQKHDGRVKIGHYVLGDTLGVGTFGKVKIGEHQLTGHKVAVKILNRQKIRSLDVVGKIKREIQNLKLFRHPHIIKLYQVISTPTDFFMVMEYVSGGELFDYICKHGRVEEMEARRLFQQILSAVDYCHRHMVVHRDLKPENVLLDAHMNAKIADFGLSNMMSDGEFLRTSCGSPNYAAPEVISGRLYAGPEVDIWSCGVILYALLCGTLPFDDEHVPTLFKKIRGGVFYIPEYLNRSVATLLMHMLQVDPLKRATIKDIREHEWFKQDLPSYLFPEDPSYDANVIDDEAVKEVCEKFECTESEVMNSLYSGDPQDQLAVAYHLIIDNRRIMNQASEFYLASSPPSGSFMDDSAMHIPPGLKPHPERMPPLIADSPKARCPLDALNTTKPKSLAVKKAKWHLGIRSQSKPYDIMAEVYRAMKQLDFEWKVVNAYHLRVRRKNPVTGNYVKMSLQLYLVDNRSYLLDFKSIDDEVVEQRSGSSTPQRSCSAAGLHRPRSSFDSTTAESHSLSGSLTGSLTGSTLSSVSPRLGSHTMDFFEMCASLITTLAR
Sequence of Ribosomal protein S6 kinase alpha-6 (Homo sapiens) (Q9UK32 whole entry): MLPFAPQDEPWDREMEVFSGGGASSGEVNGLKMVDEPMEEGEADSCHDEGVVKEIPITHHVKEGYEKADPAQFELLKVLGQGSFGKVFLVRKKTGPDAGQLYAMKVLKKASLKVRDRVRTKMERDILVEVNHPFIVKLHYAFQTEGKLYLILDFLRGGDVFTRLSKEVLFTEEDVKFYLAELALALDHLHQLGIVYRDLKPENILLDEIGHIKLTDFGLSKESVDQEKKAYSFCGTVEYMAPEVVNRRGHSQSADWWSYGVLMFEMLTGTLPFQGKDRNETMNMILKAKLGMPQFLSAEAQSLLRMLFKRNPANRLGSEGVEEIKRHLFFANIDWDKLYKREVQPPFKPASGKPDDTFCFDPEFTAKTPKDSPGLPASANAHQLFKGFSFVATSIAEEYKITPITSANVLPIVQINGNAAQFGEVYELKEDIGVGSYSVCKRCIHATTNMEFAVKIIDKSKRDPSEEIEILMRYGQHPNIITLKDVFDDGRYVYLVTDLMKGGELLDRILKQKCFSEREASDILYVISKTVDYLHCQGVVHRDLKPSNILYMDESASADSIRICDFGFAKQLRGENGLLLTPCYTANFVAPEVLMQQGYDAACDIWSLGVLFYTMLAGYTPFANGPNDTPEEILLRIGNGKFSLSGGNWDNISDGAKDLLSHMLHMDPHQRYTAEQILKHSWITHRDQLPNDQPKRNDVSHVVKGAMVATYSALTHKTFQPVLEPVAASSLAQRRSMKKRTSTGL

As for `NS(=O)(=O)c1ccc(N/N=C2\C(=O)Nc3ccc4ncccc4c32)cc1`, the inhibition (commonly the change of the read-out against control, counted positive when it falls) was 55.5% in [1]; 10.6% in [2]; 50% in assay [3]; -0.23% in assay [4]; 21.3% in assay [5]; 1.63% in assay [6]. The inhibition was 10.2% in [7]; 54.8% in assay [8]; 82.7% in assay [9]; 28.9% in assay [10]; 62.2% in [11]; 79.8% in [12]. Moreover, the inhibition in assay [13] was found to be 85.4%; in assay [14], 46%; in [15] it was 76%; in assay [16], 60.4%; in assay [17], 80.7%; in assay [18] it was 2.62%. In addition, the inhibition was 9.02% in assay [19] and 2.95% in assay [20].

As for `Fc1cccc(COc2ccc(Nc3ncnc4sc(-c5ccco5)cc34)cc2Cl)c1`, the inhibition turned out to be 1.67% in [1]; 2.84% in assay [2]; 3.04% in assay [3]; 1.55% in assay [4]; 0.68% in [5]; 4.19% in assay [6]. Further, the inhibition in assay [7] worked out at 4.61%; in assay [8], 2.46%; in assay [9] it was 4.38%; in assay [10], 4.1%; in assay [11], 5.24%; in [12], 1.97%. Further, the inhibition in [13] was 6.27%; in assay [14], 0.38%; in assay [15], 7.21%; in [16], 4.09%; in assay [17], 7.5%; in assay [18], -0.77%. In addition, the inhibition in assay [19] was -1.08%; in [20], 1.16%.

On to `CS(=O)(=O)CCNCc1coc(-c2ccc3ncnc(Nc4ccc(OCc5ccccc5)cc4)c3c2)c1`, for which the inhibition in assay [1] is 2.32%; in assay [2] it was 2.57%; in assay [3] it was 2.35%; in [4], -0.69%; in assay [5], 1.93%; in [6] it was -0.71%. In addition, the inhibition was determined as 1.87% in assay [7]; 2.75% in assay [8]; 2.96% in assay [9]; 3.81% in assay [10]; 4.29% in assay [11]; 2.46% in assay [12]. The inhibition was 3.61% in assay [13]; 1.86% in assay [14]; -1.55% in assay [15]; 1.32% in assay [16]; 3.39% in assay [17]; 0.92% in [18]. Also, the results for the inhibition in [19] and in [20] were 2.2% and 2.93%, respectively.
